Hits are enriched below; roughly 6.8% of the tested compounds scored in any of these assays.
Spn MK inh = inhibitors of Streptococcus pneumoniae mevalonate kinase. purified MK, PK/LDH-coupled NADH absorbance 340 nm. inhibition, % at 10 µM. 65,000 compounds, 0.48% hits. AID 555;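 active means ranked among the strongest by inhibition in the single 10 µM screen, a fixed top-ranked set picked for dose follow-up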
Spn PMK inh = blocks S. pneumoniae phosphomevalonate kinase; purified PMK, PK/LDH-coupled NADH absorbance 340 nm; inhibition, % at 10 µM; 65,000 compounds, 0.49% hits;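 active means top-ranked compounds by inhibition in the single 10 µM screen, taking a fixed number of the strongest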
Autofluor 339 = intrinsic fluorescence of library compounds, ex339/em460 – biochemical, MLSMR library, data from DPM-DC assay, artefact control, profiling panel. compound autofluorescence, ex339/em460 nm, NADH buffer; hits give high values; 1 = no-compound wells, NADH background. fluorescence fold increase at 10 µM. 65,000 compounds, 5.5% hits. AID 709;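 active means at 10 µM, mean starting fluorescence two-fold or more over control wells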;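 further: signal is the first read of a kinetic run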
Spn DPM-DC inh = S. pneumoniae DPM-DC inhibition; purified DPM-DC, PK/LDH coupled NADH fluorescence; calls only at 10 µM; 65,000 compounds, 0.49% hits; AID 556;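 active means the 320 compounds with the highest percent inhibition in the single-dose primary screen, excluding strongly autofluorescent ones, cut at about 32% in these data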;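 further: kinetic rate of NADH fluorescence loss reporting ADP formed by the decarboxylase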
NADH enzymes = inhibitors of enzymes used to reach an NAD/NADH endpoint; IC50, µM (doses to about 10 µM); coupled PK/LDH NADH assays, four targets; AID 774; 65,000 compounds, 0.02% hits;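 active means single-dose screening hits from any of four coupled enzyme assays that gave an IC50 when retested across doses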;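 further: the DPM-DC format reads NADH fluorescence rather than 340 nm absorbance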
A340 absorber = absorbance at 340 nm. compound absorbance at 340 nm, fold over control. fold change at 10 µM. 65,000 tested, under 10 active. AID 708;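 active means at 10 µM dose, initial 340 nm absorbance at least 2 fold that of control wells; inactive means change under 2 fold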;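 further: initial absorbance extrapolated from kinetic A340 decline of NADH oxidation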
A number is an active result; n = inactive; x = not tested or not shown; + = active, no number; [ ] = dose if it differs, or a comment.

SMILES	Spn MK inh	Spn PMK inh	Autofluor 339	Spn DPM-DC inh	NADH enzymes	A340 absorber
Cc1cc(=O)c2cc(Cl)ccc2[nH]1	n	n	n	n	n	n
COc1ccc(C(=O)Nc2nc(-c3cccs3)cs2)cc1	n	n	n	n	n	n
Cc1ccc(S(=O)(=O)c2cc3c(=O)n4cccc(C)c4nc3n(CC3CCCO3)c2=N)cc1 (centres undefined)	n	n	n	n	n	n
COc1ccccc1CC(=O)N1CCN(c2cccc(C(F)(F)F)c2)CC1	n	n	n	n	n	n
O=C1CN(c2nc3ccccc3n3cnnc23)CC(=O)N1CCc1ccccc1	n	n	n	n	n	n
Cn1c(-c2ccc(CN3CCCCC3)o2)nc2ccccc21	n	n	2.1	n	n	n
Cc1cccn2c(=O)c3cc(C(=O)NCCN4CCOCC4)n(Cc4ccccc4)c3nc12	n	n	3.8	x	n	n
CCCN1Cc2cccc(C(=O)Nc3ccc(N4CCN(CC)CC4)cc3)c2C1=O	n	n	n	n	n	n
COc1cc(OC)cc(-n2c3nc4ccccc4nc3c3c(=O)n(CC4CCCO4)cnc32)c1 (centres undefined)	n	n	n	n	n	n
CCN(CC)c1ccc(-c2nc3cnccc3n2C)cc1	n	n	2.5	n	n	n
CCOC(=O)CNC(=O)c1sc2nc(C)cc(C)c2c1N	n	n	3.87	x	n	n
CSc1nnnn1-c1ccc(C(=O)OCC(=O)N2CCOCC2)cc1	n	n	n	n	n	n
O=C(NCCc1ccc(Cl)cc1)C1CCN(C(=O)c2sccc2-n2cccc2)CC1	n	n	n	n	n	n
O=C1CC(N2CCN(c3ccc(C(=O)c4ccc(F)cc4)cc3)CC2)C(=O)N1 (centres undefined)	n	n	n	n	n	n
COc1cc(C(=O)Nc2cccc(-c3nc4ccccc4o3)c2C)cc(OC)c1OC	n	n	n	n	n	n
O=C(COc1ccccc1)Nc1nnc(-c2ccc(Cl)s2)o1	n	n	2.1	x	n	n
O=C(NCCN1CCN(c2ccccc2F)CC1)c1cccn2c(=O)c3ccccc3nc12	n	n	3.1	n	n	n
Cc1nc2ccc3nc(NC(=O)c4ccco4)sc3c2s1	n	30	n	n	n	n
CCOC(=O)c1nn(-c2ccccc2)c(=O)c2c(N)scc12	n	n	n	n	n	n
CCOC(=O)c1ccc(Nc2cc(C)nc(N3CCOCC3)n2)cc1	n	n	3	n	n	n
O=C(O)CCc1ccc(-c2ccc(Cl)cc2)n1CC(=O)O	n	n	n	n	n	n
COc1ccc(-c2nc(C#N)c(NCc3ccc(F)cc3)o2)cc1OC	n	n	3.9	x	n	n
Cc1nc2c(c(=O)n1CCC(C)C)c1nc3ccccc3nc1n2Cc1ccc2c(c1)OCO2	n	n	n	n	n	n
CCN(CC)CCCNC(=O)c1nn(-c2ccccc2OC)c(=O)c2ccccc12	n	n	n	n	n	n
COc1cc(OC)cc(C(=O)Nc2ccc(-c3nc4ccccc4o3)cc2)c1	n	n	2.2	x	n	n
SMILES	Spn MK inh	Spn PMK inh	Autofluor 339	Spn DPM-DC inh	NADH enzymes	A340 absorber
N=c1c(S(=O)(=O)c2ccc(Cl)cc2)cc2c(=O)n3ccccc3nc2n1CCN1CCOCC1	x	n	5	x	n	n
CSC1=NCCN1C(=O)c1ccc(S(=O)(=O)N(C)C)cc1	n	n	n	n	n	n
Cn1nc(C(=O)NCC2CCCO2)c2ccccc2c1=O (centres undefined)	n	n	n	n	n	n
CN(C)c1ccc(C=NCCC2(O)CCOC(C)(C)C2)cc1 (centres undefined)	n	n	n	n	n	n
O=C(O)C1=C(C(=O)Nc2ccc(F)c(Cl)c2)CCCC1	n	25	n	n	n	n
Cc1cc2c(cc1C)NC(c1cccnc1)C1=C(CC(C)(C)CC1=O)N2 (centres undefined)	n	n	n	n	n	n
O=C(NCCCO)c1ccc2[nH]c3ccccc3c2c1	n	n	2.7	n	n	n
O=C(c1ccco1)N1CCN(C(c2cccs2)c2nnnn2C2CCCCC2)CC1 (centres undefined)	n	n	n	n	n	n
CN(C)CCNc1nc(-c2ccco2)c2c(c1C#N)CC(C)(C)OC2	n	n	2.2	x	n	n
COc1ccccc1N(C(=O)c1snc(C(N)=O)c1N)C(C(=O)NC1CCCC1)c1ccco1 (centres undefined)	n	n	2.9	n	n	n
COc1ccc(C2(C)NC(=O)N(Cc3cc(Cl)cc4c3OCOC4)C2=O)cc1OC (centres undefined)	n	31	n	n	n	n
Cc1cc(C)n2nc(SCc3cc(=O)n4ccccc4n3)nc2n1	n	n	n	n	n	n
Cc1ccsc1C(=O)Nc1nnc(-c2ccco2)o1	n	n	n	n	n	n
CCN(CCCNC(=O)CN1C(=O)COc2ccccc21)c1cccc(C)c1	n	n	n	n	n	n
CC(C(=O)NC1CCCC1)N(Cc1ccco1)C(=O)c1snc(C(=O)NC2CCCC2)c1N (centres undefined)	n	n	2.4	n	n	n
CCOC(=O)c1c(N)n(CCOC(=O)c2cccs2)c2nc3ccccc3nc12	n	n	3.7	x	n	n
CC1(C)C=Cc2c(c3ccccc3[nH]c2=O)O1	n	n	n	n	n	n
CCCCCCOC(=O)C(C#N)c1nc2ccccc2nc1N1CCN(C)CC1 (centres undefined)	n	n	3.9	x	n	n
COc1ccc(-c2cc(C(F)(F)F)nc(SCCC(=O)Nc3cc(C)on3)n2)cc1	n	n	n	+	n	n
COC(=O)c1[nH]c2ccc(Cl)cc2c1NC(=O)CCN1CCOCC1	n	n	2.1	+	n	n
COc1cccc2sc(=NC(=O)c3ccc(S(=O)(=O)N4CCOCC4)cc3)n(C)c12	n	n	3.1	n	n	n
CCN(CC)CCCN(Cc1cc2cc(OC)ccc2[nH]c1=O)C(=O)Nc1ccc(F)cc1	n	n	2	n	n	n
Cc1ccc(S(=O)(=O)CCc2nc3ccccc3n2CCC#N)cc1	n	n	n	n	n	n
Cc1cccc(N(C)C(=O)c2cc3cc4ccc(C)cc4nc3o2)c1	n	n	n	n	n	n
COc1cccc(C(=O)N(Cc2cc3cc(C)ccc3[nH]c2=O)CC2CCCO2)c1 (centres undefined)	n	n	n	n	n	n
COc1ccc(NC(=O)N(CCN2CCCC2)Cc2cc3cc(OC)c(OC)cc3[nH]c2=O)cc1	n	n	2.1	n	n	n
CCC1Cc2c(nc3c4c(nc(N5CCOCC5)c(C#N)c24)NC(C)=N3)O1 (centres undefined)	n	n	3.3	x	n	n
CS(=O)(=O)N1CCN(C(=O)c2cc(-c3ccncc3)nc3ccc(Cl)cc23)CC1	n	n	n	n	n	n
COc1ccc(OC)c(-c2cc(C(=O)Nc3c(C)nn(Cc4ccc(Cl)cc4)c3C)no2)c1	n	n	n	n	n	n
CCCCN(C)CCNC(=O)Cn1ncc2c(=O)oc3ccc(C)cc3c21	n	n	n	n	n	n

Compound activity (PubChem)
